# Article PMC7862700, “An all-to-all approach to the identification of sequence-specific readers for epigenetic DNA modifications on cytosine”
# Legend:
# Assay in all cases: DAPPL (digital affinity profiling via proximity ligation, sequencing); 10 mM Tris-HCl pH 7.5, 50 mM NaCl, 1 mM DTT, 4% glycerol, room temperature, 30 min; GST-TFs on glutathione beads, 16-mer random dsDNA library, 0.1% formaldehyde crosslink after washing; high values mean tight binding
# Conditions in all cases: protein: recombinant; tags: N-terminal GST; dsDNA, one strand shown
# ETV1 = ETV1 (Homo sapiens, UniProt P50549 1-477)
# Outline: (§1)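 Sequencing on an Illumina NextSeq500 followed washing, crosslinking with 0.1% formaldehyde, proximity ligation (BsaI/T4 ligase, 1 h, 37 °C) and PCR amplification of pools that had been incubated for 30 min at room temperature with 200 nmole of a random double-stranded 16-mer DNA library in Tris/NaCl/DTT/glycerol buffer. Each pool held DNA-barcoded human transcription factors, expressed in yeast as GST fusions and captured on glutathione beads, plus a tag-only sample. Binding signal is a hexamer's read frequency for a factor divided by its frequency in the tag-only sample.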
# ERF = biological target: T1, ERF (Homo sapiens, UniProt P50548 1-548)
# T1 sequence: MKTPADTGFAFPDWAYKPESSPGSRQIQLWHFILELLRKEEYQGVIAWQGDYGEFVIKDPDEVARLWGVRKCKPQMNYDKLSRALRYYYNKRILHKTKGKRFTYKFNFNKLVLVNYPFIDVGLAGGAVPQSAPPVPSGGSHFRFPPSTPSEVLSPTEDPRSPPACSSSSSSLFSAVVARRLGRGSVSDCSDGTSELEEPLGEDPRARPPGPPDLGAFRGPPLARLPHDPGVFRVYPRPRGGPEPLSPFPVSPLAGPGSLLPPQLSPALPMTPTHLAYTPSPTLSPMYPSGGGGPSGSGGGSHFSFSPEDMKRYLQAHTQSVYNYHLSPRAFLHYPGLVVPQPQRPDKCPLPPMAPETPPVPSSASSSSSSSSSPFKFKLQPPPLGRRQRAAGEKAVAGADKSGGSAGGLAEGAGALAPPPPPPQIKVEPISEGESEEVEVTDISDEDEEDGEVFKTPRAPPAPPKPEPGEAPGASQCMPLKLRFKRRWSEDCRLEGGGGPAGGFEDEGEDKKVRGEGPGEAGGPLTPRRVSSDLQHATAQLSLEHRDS
# Outline: as §1
# ETV3L = biological target: T2, ETV3L (Homo sapiens, UniProt Q6ZN32 1-361)
# T2 sequence: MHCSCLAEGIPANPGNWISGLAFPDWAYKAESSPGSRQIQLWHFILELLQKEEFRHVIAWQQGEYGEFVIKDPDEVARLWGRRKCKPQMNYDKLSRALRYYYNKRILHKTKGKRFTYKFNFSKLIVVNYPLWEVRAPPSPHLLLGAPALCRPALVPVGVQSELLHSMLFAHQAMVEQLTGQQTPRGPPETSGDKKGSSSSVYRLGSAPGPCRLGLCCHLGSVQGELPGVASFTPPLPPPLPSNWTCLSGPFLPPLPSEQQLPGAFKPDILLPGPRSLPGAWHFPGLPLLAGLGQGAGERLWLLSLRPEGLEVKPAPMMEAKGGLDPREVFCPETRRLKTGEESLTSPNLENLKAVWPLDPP
# Outline: as §1
# ETS2 = biological target: T3, ETS2 (Homo sapiens, UniProt P15036 1-469)
# T3 sequence: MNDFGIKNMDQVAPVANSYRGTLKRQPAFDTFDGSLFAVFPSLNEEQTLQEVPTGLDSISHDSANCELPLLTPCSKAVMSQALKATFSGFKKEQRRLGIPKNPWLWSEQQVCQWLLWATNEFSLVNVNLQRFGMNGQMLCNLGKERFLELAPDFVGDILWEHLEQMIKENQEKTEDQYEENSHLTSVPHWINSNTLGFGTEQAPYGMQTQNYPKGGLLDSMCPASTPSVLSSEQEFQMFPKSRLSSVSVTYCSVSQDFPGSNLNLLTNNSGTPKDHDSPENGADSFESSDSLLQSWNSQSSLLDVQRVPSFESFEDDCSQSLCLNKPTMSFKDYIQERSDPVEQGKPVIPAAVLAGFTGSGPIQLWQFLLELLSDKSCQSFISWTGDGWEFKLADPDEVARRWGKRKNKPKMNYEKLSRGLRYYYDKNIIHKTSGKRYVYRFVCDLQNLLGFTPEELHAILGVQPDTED
# Outline: as §1
# SPDEF = biological target: T4, SPDEF (Homo sapiens, UniProt O95238 1-335)
# T4 sequence: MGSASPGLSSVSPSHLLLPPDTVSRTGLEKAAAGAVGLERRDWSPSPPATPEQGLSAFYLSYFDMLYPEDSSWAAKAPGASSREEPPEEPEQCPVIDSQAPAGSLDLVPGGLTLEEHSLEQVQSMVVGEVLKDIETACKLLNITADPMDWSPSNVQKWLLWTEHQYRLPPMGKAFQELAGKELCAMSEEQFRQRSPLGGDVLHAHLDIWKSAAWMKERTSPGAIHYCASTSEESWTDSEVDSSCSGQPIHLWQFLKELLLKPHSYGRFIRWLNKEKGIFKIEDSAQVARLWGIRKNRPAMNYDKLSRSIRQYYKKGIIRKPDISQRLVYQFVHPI
# Outline: as §1
# ETV7 = biological target: T5, ETV7 (Homo sapiens, UniProt Q9Y603 1-341)
# T5 sequence: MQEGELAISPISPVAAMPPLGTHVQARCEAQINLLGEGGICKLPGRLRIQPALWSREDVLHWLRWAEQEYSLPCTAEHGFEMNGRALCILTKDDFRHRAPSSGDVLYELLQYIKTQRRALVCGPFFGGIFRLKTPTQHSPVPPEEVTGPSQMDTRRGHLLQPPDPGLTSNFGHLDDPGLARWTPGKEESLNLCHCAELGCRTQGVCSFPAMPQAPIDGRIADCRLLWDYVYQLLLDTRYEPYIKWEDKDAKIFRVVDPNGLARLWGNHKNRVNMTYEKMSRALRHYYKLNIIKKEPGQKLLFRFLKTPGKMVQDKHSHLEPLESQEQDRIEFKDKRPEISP
# Outline: as §1
# ELF5 = biological target: T6, ELF5 (Homo sapiens, UniProt Q9UKW6-2 1-255)
# T6 sequence: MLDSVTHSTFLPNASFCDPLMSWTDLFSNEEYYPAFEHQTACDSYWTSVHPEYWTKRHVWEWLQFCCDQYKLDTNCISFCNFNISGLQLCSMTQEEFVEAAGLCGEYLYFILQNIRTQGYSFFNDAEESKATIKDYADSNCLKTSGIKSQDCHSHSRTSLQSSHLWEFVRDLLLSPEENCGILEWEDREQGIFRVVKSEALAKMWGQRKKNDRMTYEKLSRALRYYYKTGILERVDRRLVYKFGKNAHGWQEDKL
# Outline: as §1
# ETV3 = biological target: T7, ETV3 (Homo sapiens, UniProt P41162-2 1-143)
# T7 sequence: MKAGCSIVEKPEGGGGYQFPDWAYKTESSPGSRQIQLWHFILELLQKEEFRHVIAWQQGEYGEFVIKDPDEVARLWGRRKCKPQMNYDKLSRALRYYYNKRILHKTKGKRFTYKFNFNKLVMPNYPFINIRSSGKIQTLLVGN
# Outline: as §1
# ETV6 = ETV6 (Homo sapiens, UniProt P41212 1-452)
# Outline: as §1
# Sequence of ETV6 (P41212 whole entry): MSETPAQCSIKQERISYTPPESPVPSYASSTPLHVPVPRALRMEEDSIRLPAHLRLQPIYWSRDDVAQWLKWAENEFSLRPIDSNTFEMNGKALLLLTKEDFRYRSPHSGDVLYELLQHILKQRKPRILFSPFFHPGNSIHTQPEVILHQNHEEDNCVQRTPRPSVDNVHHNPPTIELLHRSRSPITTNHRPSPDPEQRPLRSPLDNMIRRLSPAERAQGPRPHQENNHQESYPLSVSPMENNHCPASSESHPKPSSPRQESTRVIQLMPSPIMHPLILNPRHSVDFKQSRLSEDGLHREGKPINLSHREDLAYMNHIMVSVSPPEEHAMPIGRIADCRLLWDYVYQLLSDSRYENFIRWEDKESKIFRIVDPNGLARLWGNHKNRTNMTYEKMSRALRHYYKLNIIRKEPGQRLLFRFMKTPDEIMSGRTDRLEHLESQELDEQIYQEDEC
# Sequence of ETV1 (P50549 whole entry, the tested form may be a part): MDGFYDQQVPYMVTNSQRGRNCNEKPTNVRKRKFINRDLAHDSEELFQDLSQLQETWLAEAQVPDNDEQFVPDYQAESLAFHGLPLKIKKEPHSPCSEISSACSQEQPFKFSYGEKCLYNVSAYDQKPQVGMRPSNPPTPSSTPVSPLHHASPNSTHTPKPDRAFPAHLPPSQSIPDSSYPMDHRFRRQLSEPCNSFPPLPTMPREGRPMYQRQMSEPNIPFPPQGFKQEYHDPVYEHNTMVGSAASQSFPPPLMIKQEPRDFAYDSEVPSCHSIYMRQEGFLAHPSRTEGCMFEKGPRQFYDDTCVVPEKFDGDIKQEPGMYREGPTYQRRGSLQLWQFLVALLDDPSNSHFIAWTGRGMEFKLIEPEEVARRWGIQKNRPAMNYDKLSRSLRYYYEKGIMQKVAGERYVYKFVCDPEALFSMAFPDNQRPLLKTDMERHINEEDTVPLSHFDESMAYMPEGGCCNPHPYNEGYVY
sequence,measurement,setting,value
AATCCC,binding signal,ETV1,"1.42 fold enrichment (6-mer frequency, TF over GST control)"
same,binding signal,ERF,"1.44 fold enrichment (6-mer frequency, TF over GST control)"
same,binding signal,ETV3L,"1.29 fold enrichment (6-mer frequency, TF over GST control)"
same,binding signal,ETS2,"1.25 fold enrichment (6-mer frequency, TF over GST control)"
same,binding signal,SPDEF,"1.36 fold enrichment (6-mer frequency, TF over GST control)"
same,binding signal,ETV7,"1.23 fold enrichment (6-mer frequency, TF over GST control)"
same,binding signal,ELF5,"1.4 fold enrichment (6-mer frequency, TF over GST control)"
same,binding signal,ETV3,"1.26 fold enrichment (6-mer frequency, TF over GST control)"
same,binding signal,ETV6,"1.42 fold enrichment (6-mer frequency, TF over GST control)"
